Compounds with a hit are over-represented: about 4.8% of the library has one in this group of screens.
NR1D1 modulator: modulates human Rev-erb alpha binding to DNA. AID 1259318. P20393. activity, % at 10 µM. Rev-erbα–FITC-DNA binding, fluorescence polarization, 90 min. hit rate 0.79% among 370,000;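 active = activity above about 14%, limit read from the data; passing the limit was not always enough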;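 note: 0% = DMSO wells with 35 nM protein and 100% = DMSO wells with 750 nM protein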
hcDAF12 agonist: activates DAF-12 receptor from parasite H. contortus. HEK293 hcDAF-12 lit1-tk-luc reporter, luminescence; 0% DMSO, 100% Δ7-dafachronic acid. AID 652067. activation, % at 6.8 µM. hit rate 1.4% among 370,000;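 active = activation above the mean of all tested compounds plus 3 SD, cut at about 5.5% in these data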;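 note: 100% = response to 3 µM Δ7-dafachronic acid high control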
DAX1 inh-1: inhibits human nuclear receptor DAX1; HEK293 Gal4-DAX1 luciferase reporter, luminescence; inhibition, % at 6.75 µM; hit rate 0.99% among 340,000; AID 504766;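 active = inhibition above the mean over all tested compounds plus 3 SD, cut at about 4.2% in these data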;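 note: 0% = DAX1-transfected cells with DMSO and 100% = empty-vector control cells with DMSO; inhibition shows as a rise in luminescence from relieved DAX1 repression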
Target sequence (P51843 207-470 limits assumed): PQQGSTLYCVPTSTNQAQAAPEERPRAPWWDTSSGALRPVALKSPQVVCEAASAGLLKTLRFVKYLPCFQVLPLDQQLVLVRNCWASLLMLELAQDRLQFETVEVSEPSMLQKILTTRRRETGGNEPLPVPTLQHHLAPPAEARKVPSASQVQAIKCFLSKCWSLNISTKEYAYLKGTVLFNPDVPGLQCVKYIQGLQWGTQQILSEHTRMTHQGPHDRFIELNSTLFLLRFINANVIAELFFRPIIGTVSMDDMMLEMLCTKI
ssDAF-12 act: activates DAF-12 receptor from parasite S. stercoralis | HEK293 ssDAF-12/GRIP1 lit1-tk-luc reporter, luminescence; % of 3 µM dafachronic acid response | activation, % at 6.8 µM | hit rate 1% among 370,000;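 active = activation above the mean over all tested compounds plus 3 SD, cut at about 0.9% in these data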;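 note: 0% = DMSO-only wells and 100% = 3 µM delta7-dafachronic acid wells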
DAX1 inh-2: blocks DAX1 repression of SF-1 activated StAR promoter; HEK293T StAR-luciferase reporter, SF-1/DAX-1 repression relief; inhibition, % at 6.8 µM; hit rate 1.1% among 370,000;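 active = inhibition above the mean over all tested compounds plus 3 SD, cut at about 3.6% in these data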;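 note: 0% = DAX-1 cells with DMSO and 100% = cells lacking DAX-1 with DMSO; higher inhibition means more luminescence from relief of DAX-1 repression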
hgDAF12 agonist: activates the H. glycines DAF-12 receptor ligand-binding domain. HEK293 GAL4-hgDAF12 UAS-luciferase reporter, agonist luminescence; normalized to butyrate control. activation, % at 6.8 µM. hit rate 1.8% among 370,000;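 active = activation above a cutoff set at the mean of all screened compounds plus 3 SD, cut at about 10% in these data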;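 note: 0% = DMSO wells and 100% = sodium butyrate wells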
NR1D1 mod conf: Rev-erb alpha (human) modulation, hit confirmation; shares compounds with NR1D1 modulator; Rev-erb alpha FITC-DNA binding, fluorescence polarization, 90 min; activation, % at 25 µM; hit rate 61% among 3,000; AID 1259319;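 active = activation at or above a set limit, or at least 3 SD above the negative control mean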;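 note: 0% = 35 nM protein with DMSO and 100% = 750 nM protein high control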
RORg counter: affects RORgamma DNA binding in a Rev-erb alpha counter-screen. purified RORgamma protein-FITC-DNA binding, fluorescence polarization. hit rate 8% among 910. IC50, µM. shares compounds with NR1D1 modulator. AID 1259320;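 active = Compounds whose fitted half-maximal concentration for disrupting protein-DNA binding is below 10 micromolar; the record names Rev-erb in its text, so the target is in doubt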
* hit, by the source's call; i = inactive; x = no result given.

SMILES	NR1D1 modulator	hcDAF12 agonist	DAX1 inh-1	ssDAF-12 act	DAX1 inh-2	hgDAF12 agonist	NR1D1 mod conf	others
CCOC(=O)CC(=O)CSc1nc(-c2ccc3c(c2)OCO3)cc(C(F)(F)F)c1C#N	110.3*	x	0.3	x	x	x	84.5*	RORg counter=>40
CC(C)c1ccc(S(=O)(=O)c2nnn3c2nc(N2CCCCC2)c2ccccc23)cc1	29.9*	2.1	1.1	-1.4	0.2	0.5	28.5*
COc1cccc2cc(-c3nc(-c4cccs4)cs3)c(=O)oc12	1.2	4.4	0.9	-0.2	2.9	8.9	x
CCOc1ccc(/C=N/Nc2ccc(Cl)nn2)c(O)c1	-3.8	1.2	0.7	-0.4	0.1	4.0	x
C=CCN1C(=O)/C(=C2/Sc3ccc(OC)cc3N2C)SC1=Nc1cccc(O)c1	15.9*	-0.6	-0.6	-1.1	0.0	0.0	6.8
O=C(COc1ccccc1)Nc1nc2cc3c(cc2s1)OCO3	40.6*	6.1*	0.3	-0.5	3.2	5.0	15.0
CN(C(=O)COC(=O)c1cc(-c2ccc(Cl)s2)nc2ccccc12)C1CCS(=O)(=O)C1 (stereo not drawn)	51.3*	0.3	-2.1	-0.7	0.0	0.6	13.0
O=C1N2Cc3ccccc3C2CS(=O)(=O)N1C1CCCC1 (stereo not drawn)	-4.8	-2.1	x	-0.6	-0.7	4.9	x
O=C(Cn1nnc(-c2ccccc2NC(=O)c2ccccc2F)n1)NC1CCCC1	22.6*	0.0	-1.0	-0.7	0.3	-0.7	26.5*
O=[N+]([O-])c1ccc(Oc2cccc(F)c2)c2ccncc12	13.8*	-0.1	0.0	-1.1	-1.0	1.0	9.0
COc1ccc(C(=O)CSc2nnc3ccc(-c4ccccn4)nn23)cc1	51.7*	-1.9	-0.8	-2.1	0.6	-5.0	18.9*
COc1cc(NC(=O)c2ccccc2)c(C)cc1NC(=O)CSc1nnc(-c2ccccc2F)n1-c1ccc(C)cc1	-3.6	0.2	x	-0.4	-3.1	1.0	x
O=C(NNC(=S)Nc1ccccc1)Nc1ccccc1	-11.8	3.1	1.2	0.1	1.9	7.5	x
CCCCn1c(-c2ccc(F)c(F)c2)nc2cc3[nH]c(=O)c(C(C)C)nc3cc21	17.8*	-0.8	-0.8	-1.3	0.0	2.5	13.8
COc1ccc(CN2CCCC(CO)(Cc3ccc(F)cc3)C2)cc1C (stereo not drawn)	12.6*	0.5	0.2	-1.0	0.7	-1.2	3.1
CCc1cc2c(=O)[nH]c(Cc3ccc(Cl)cc3)nc2s1	19.2*	1.1	-1.0	-1.1	0.0	0.6	18.0*
CCOC(=O)c1sc(NC(=O)c2ccc(Cl)s2)cc1C	15.6*	1.1	2.0	-1.1	0.5	6.2	11.5*
Cc1nc2ccc3nc(NC(=O)c4ccc(S(=O)(=O)N5CCOCC5)cc4)sc3c2s1	14.2	-0.4	-1.3	-1.1	1.4	2.2	x
O=C(CSc1nnc2ccc(-c3ccccn3)nn12)Nc1cccc(F)c1	21.6*	-1.6	-0.5	-1.0	1.0	1.1	15.7*
CCOC(=O)c1c(-c2ccc(C)s2)csc1NC(=O)c1cccs1	49.5*	0.6	2.8	-0.9	0.1	-0.7	24.6*
CC(=O)N/N=C\c1ccccc1OC/C=C/c1ccccc1	-3.5	-0.5	1.0	-0.9	2.4	4.6	x
CCOC(=O)c1sc(NC(=O)CN2C(=O)NC3(CCC(C)CC3)C2=O)c(C(=O)OCC)c1C (stereo not drawn)	36.0*	-1.4	0.0	-0.7	2.4	-0.6	20.1*
Cc1cc(C)cc(NC(=S)/C(=C(\[O-])c2ccc(Cl)cc2Cl)[n+]2ccc(C(C)(C)C)cc2)c1	36.4*	0.5	2.8	-1.6	0.2	0.2	30.9*	RORg counter=7.87*
Cc1cc(C)cc(Nc2nc3c(S(=O)(=O)c4ccccc4)nnn3c3ccccc23)c1	52.3*	-1.5	1.6	-1.4	0.1	-2.4	1.6
CCCCNC(=S)N/N=C1\C(=O)c2cccc3cccc1c23	-1.7	-0.5	-0.5	-1.2	0.5	0.3	x
SMILES	NR1D1 modulator	hcDAF12 agonist	DAX1 inh-1	ssDAF-12 act	DAX1 inh-2	hgDAF12 agonist	NR1D1 mod conf	others
COc1ccc(Nc2nccc(-c3ccc(C#N)cc3)n2)cc1	-1.4	-3.8	-0.5	-2.0	-1.1	0.8	x
O=C(OCc1cn(Cc2cccc(C(F)(F)F)c2)nn1)N1CCOCC1	3.0	-2.5	x	-0.4	-0.3	-1.1	x
CC(CCOC1=NS(=O)(=O)c2ccccc21)NC(=O)C(=O)Nc1ccccc1 (stereo not drawn)	-3.2	0.3	3.1	-0.4	0.2	5.2	x
COCCn1c(=NC(=O)CCS(=O)(=O)c2ccccc2)sc2cc(C(=O)OC)ccc21	204.5*	-1.7	-0.1	-0.7	1.8	-2.4	137.3*	RORg counter=>40
CC(C)c1ccc(/C=N/Nc2ccc(C(=O)O)cc2)cc1	0.0	-1.5	-6.1	-1.8	-0.8	-9.1	x
O=c1[nH]cnc2c1sc1nc(-c3ccccc3)c3c(c12)CCCC3	18.4*	-1.4	1.5	-1.4	-0.1	-1.0	9.1
N#Cc1cc(C#N)c(N2CCN(c3cccc(Cl)n3)CC2)nc1N	25.6*	-0.5	0.6	-1.7	0.6	2.1	71.5*	RORg counter=i
Cc1cc(NC(=O)CSc2nc(C(C)(C)C)nc3ccccc23)no1	35.5*	0.3	1.9	-0.3	0.8	0.2	13.1
CNc1ccccc1/C(O)=C(\C#N)C(=O)NCc1cccc2ccccc12	41.9*	-1.9	x	-1.2	0.0	-0.7	25.8*
O=C(CCCn1c(=S)[nH]c2cc3c(cc2c1=O)OCO3)NCc1ccccc1Cl	49.5*	-0.1	0.5	-1.4	0.0	3.3	32.6*	RORg counter=>40
CN(CCC1CCOCC1)C(=O)CC1C(=O)NCCN1CC1CCCCC1 (stereo not drawn)	0.0	-1.8	-1.0	-1.3	0.5	0.4	x
O=C(COc1ncnc2c(Cl)cc(Cl)cc12)NCCC1=CCCCC1	22.2*	-1.0	0.2	-1.2	-0.6	-0.2	16.0
O=C(COC(=O)C1COc2ccccc2O1)Nc1cccc(F)c1 (stereo not drawn)	-5.5	0.6	0.0	-1.4	1.0	1.1	x
Cc1nn(-c2ccc(F)cc2)c2c1cc(C#N)c1nc3ccccc3n12	60.4*	-0.3	0.1	-0.9	0.6	0.2	39.1*
Cc1cccnc1Nc1nc(-c2ccccn2)cs1	4.6	1.4	-5.0	-0.6	-2.9	3.5	x
COc1cccc(/C(O)=C2\C(=O)C(=O)N(c3ccccn3)C2c2ccccc2OC)c1 (stereo not drawn)	2.2	0.8	1.7	-0.5	0.2	-1.4	x
COc1cc(S(=O)(=O)n2cnc(C)c2)ccc1Cl	-2.5	-0.1	0.2	0.6	0.5	-0.6	x
